Bioassay records deposited in PubChem by The Scripps Research Institute Molecular Screening Center.
SMARCA2 activ: SMARCA2 function activation, primary screen; hit rate 1% among 370,000; MG213 cells, MMTV-luciferase reporter, dexamethasone, overnight; activation, % at 9.1 µM; in the data active = activation above about 7.8%
DAX1 inh-1: NR0B1 (DAX1) inhibition; HEK293 Gal4-DAX1 luciferase reporter, luminescence; hit rate 0.99% among 340,000; inhibition, % at 6.75 µM;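 active = inhibition above the mean over all tested compounds plus 3 SD, cut at about 4.2% in these data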;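 also: inhibition shows as a rise in luminescence from relieved DAX1 repression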
Target sequence (P51843 207-470 limits assumed): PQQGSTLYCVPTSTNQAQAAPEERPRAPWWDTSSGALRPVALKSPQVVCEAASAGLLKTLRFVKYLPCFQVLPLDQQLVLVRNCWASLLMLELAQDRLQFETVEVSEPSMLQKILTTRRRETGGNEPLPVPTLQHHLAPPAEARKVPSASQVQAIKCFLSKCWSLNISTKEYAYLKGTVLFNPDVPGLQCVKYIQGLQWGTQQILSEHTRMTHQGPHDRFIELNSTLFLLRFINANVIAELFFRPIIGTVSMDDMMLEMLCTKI
hgDAF12 agonist: hgDAF-12 agonism, primary luciferase screen. HEK293 GAL4-hgDAF12 UAS-luciferase reporter, agonist luminescence; normalized to butyrate control. activation, % at 6.8 µM. hit rate 1.8% among 370,000. AID 687014;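 active = activation above a cutoff set at the mean of all screened compounds plus 3 SD, cut at about 10% in these data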
ssDAF-12 act: activates DAF-12 receptor from parasite S. stercoralis; HEK293 ssDAF-12/GRIP1 lit1-tk-luc reporter, luminescence; % of 3 µM dafachronic acid response; activation, % at 6.8 µM; hit rate 1% among 370,000; AID 652126;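 active = activation above the mean over all tested compounds plus 3 SD, cut at about 0.9% in these data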
hcDAF12 agonist: H. contortus DAF-12 activation, primary screen. HEK293 hcDAF-12 lit1-tk-luc reporter, luminescence; 0% DMSO, 100% Δ7-dafachronic acid. activation, % at 6.8 µM. hit rate 1.4% among 370,000;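 active = activation above the mean of all tested compounds plus 3 SD, cut at about 5.5% in these data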
DAX1 inh-2: blocks DAX1 repression of SF-1 activated StAR promoter; HEK293T StAR-luciferase reporter, SF-1/DAX-1 repression relief; inhibition, % at 6.8 µM; hit rate 1.1% among 370,000; AID 652010;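 active = inhibition above the mean over all tested compounds plus 3 SD, cut at about 3.6% in these data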;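 also: higher inhibition means more luminescence from relief of DAX-1 repression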
DAX1 inh confirm: NR0B1 (human) inhibition, confirmation. shares compounds with DAX1 inh-2. HEK293T StAR-promoter luciferase reporter, SF-1/DAX-1 repression. inhibition, % at 6.8 µM. hit rate 87% among 2,400;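 active = inhibition above the average of every tested compound plus 3 SD, cut at about 3.8% in these data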;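 also: active compounds raise luminescence by relieving repression of the StAR reporter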
SF1 AF2mut Luc: nonselective inhibitor or artifact in SF-1 mutant DAX1 counter-screen. shares compounds with DAX1 inh-2. HEK293 StAR-luciferase, SF-1 AF2 mutant, luminescence. inhibition, % at 6.8 µM. hit rate 78% among 2,400. AID 652136;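 active = inhibition above the mean of all tested compounds plus 3 SD, cut at about 3% in these data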
Numbers stand for hits. An excerpt weighted towards active compounds, which were near 4.8% of everything screened.

CCN(CC)CCNC(CC(=O)Nc1ccc(Cl)cc1Cl)C(=O)O (configuration not stated) was read as SMARCA2 activ inactive, DAX1 inh-1 inactive, hgDAF12 agonist inactive, ssDAF-12 act inactive, hcDAF12 agonist inactive and DAX1 inh-2 inactive.
For CCN1CCc2c(sc(NC(=O)c3ccc(S(=O)(=O)N4CC(C)OC(C)C4)cc3)c2C(N)=O)C1 (configuration not stated) the results were SMARCA2 activ inactive, DAX1 inh-1 inactive, hgDAF12 agonist inactive, ssDAF-12 act inactive, hcDAF12 agonist inactive, DAX1 inh-2 4.8, DAX1 inh confirm inactive and SF1 AF2mut Luc 3.7.
OC[C@@H]1CC[C@@H]2O[C@H](CCc3ccc(-c4ccc(F)cc4)cc3)[C@@H](n3cc(C4CC4)nn3)C[C@@H]2O1 was read as SMARCA2 activ inactive, hgDAF12 agonist inactive, ssDAF-12 act inactive, hcDAF12 agonist inactive and DAX1 inh-2 inactive.
For CCCN1CCc2c(sc(NC(=O)CCS(=O)(=O)c3ccccc3)c2C(=O)OC)C1 the results were SMARCA2 activ inactive, DAX1 inh-1 inactive, hgDAF12 agonist inactive, ssDAF-12 act inactive, hcDAF12 agonist inactive, DAX1 inh-2 7.3, DAX1 inh confirm 7.9 and SF1 AF2mut Luc 4.7.
`O=C(N/N=C/c1ccc(OC(=O)c2cccs2)cc1)c1ccccn1` gave SMARCA2 activ inactive, DAX1 inh-1 inactive, hgDAF12 agonist inactive, ssDAF-12 act inactive, hcDAF12 agonist inactive, DAX1 inh-2 6.9, DAX1 inh confirm 8.1 and SF1 AF2mut Luc 4.7.
Screening CC(C)CN1C(=O)C[C@@]2(C(=O)N(C)c3ccc(NC(=O)c4cc(F)ccc4F)cc32)C1c1ccccc1 (some centres not stated) returned SMARCA2 activ inactive, hgDAF12 agonist inactive, ssDAF-12 act inactive, hcDAF12 agonist inactive and DAX1 inh-2 inactive.
`CN=CC1=C(O)c2ccccc2C1=O` gave SMARCA2 activ inactive, DAX1 inh-1 inactive, hgDAF12 agonist inactive, ssDAF-12 act inactive, hcDAF12 agonist inactive and DAX1 inh-2 inactive.
`C=CCn1c(C)cc(C(=O)COc2ncnc3sccc23)c1C` gave SMARCA2 activ inactive, DAX1 inh-1 inactive, hgDAF12 agonist 11, ssDAF-12 act inactive, hcDAF12 agonist 6.3, DAX1 inh-2 5.2, DAX1 inh confirm 14 and SF1 AF2mut Luc 6.5.
CC(NC(=O)c1cc2ccccc2o1)C(=O)O (configuration not stated) was read as SMARCA2 activ inactive, DAX1 inh-1 inactive, hgDAF12 agonist inactive, ssDAF-12 act inactive, hcDAF12 agonist inactive and DAX1 inh-2 inactive.
Cc1ccc2nc3n(c(=O)c2c1)-c1ccc(Cl)cc1C(=O)NC3Cc1ccccc1 (configuration not stated) was read as SMARCA2 activ inactive, hgDAF12 agonist inactive, ssDAF-12 act inactive, hcDAF12 agonist inactive and DAX1 inh-2 inactive.
For COc1cc(OC)cc(C(=O)NC2=NCCS2)c1 the results were SMARCA2 activ inactive, DAX1 inh-1 inactive, hgDAF12 agonist inactive, ssDAF-12 act inactive, hcDAF12 agonist inactive and DAX1 inh-2 inactive.
Screening COc1ccc(NC(=O)COC(=O)c2cc(C)oc2C)c([N+](=O)[O-])c1 returned SMARCA2 activ inactive, DAX1 inh-1 inactive, hgDAF12 agonist inactive, ssDAF-12 act inactive, hcDAF12 agonist inactive, DAX1 inh-2 4.6, DAX1 inh confirm inactive and SF1 AF2mut Luc inactive.
For CC(C)NC(=O)N[C@H]1CC[C@H](CC(=O)NCc2ccc(Oc3ccccc3)cc2)O[C@@H]1CO the results were SMARCA2 activ inactive, hgDAF12 agonist inactive, ssDAF-12 act inactive, hcDAF12 agonist inactive, DAX1 inh-2 4.5, DAX1 inh confirm inactive and SF1 AF2mut Luc inactive.
For O=C(NC1CC1)c1cc2cc3ccccc3nc2s1 the results were SMARCA2 activ inactive, DAX1 inh-1 inactive, hgDAF12 agonist inactive, ssDAF-12 act inactive, hcDAF12 agonist inactive, DAX1 inh-2 4.9, DAX1 inh confirm 7.6 and SF1 AF2mut Luc 4.6.
`O=C(OC12CCCN(C1)/C(=C/c1cccc(Cl)c1)C2)c1ccno1` (configuration not stated) gave SMARCA2 activ inactive, hgDAF12 agonist inactive, ssDAF-12 act inactive, hcDAF12 agonist inactive and DAX1 inh-2 inactive.
